The OligoGym collection

Molecular target: CIRBP
Experiment: pooled miR-30 sensor sort-seq; sequence = guide strand
Details: shRNA
Further: reference of the scale not given here.

Row | Sequence | sensor-assay potency score (higher = more potent)
1 | TCACTGTAGCCACCACTCTGAC | -1.45
2 | TATAGTAGTCTCTGGAGCCTCC | -0.259
3 | TTGGTGTCAAAACTCAGCCCTC | -0.687
4 | AACTGTCGTAACTGTCTCTGTA | 0.0143
5 | ATCCTTAGCGTCGTCAATGTTC | -1.29
6 | TAACTGTCTCTGTAGGACCCGC | -0.935
7 | TCGTCAATGTTCTCAAAGGTGA | -0.799
8 | TACTTTGAGAAGACCTGCTCCA | 0.53

Molecular target: CLCN5
Experiment: as above
Details: shRNA

Row | Sequence | sensor-assay potency score (higher = more potent)
9 | TTTCATCACATCCATTGCCAGG | -1.34
10 | TAGCTGACCTCTTCAAGGCTGA | -0.234
11 | TCAAACCAGCTAACGAACCTGA | -0.258
12 | TATAACAGGATACTTGCCCAAC | -1.3
13 | TGCTATAGCACCAACAGCCATG | -1.3
14 | TTGAGGGGAAAATAGTAGCTGA | -0.729
15 | AAAAGCATCACTCACACTGTGA | -0.413
16 | TATAGTAATGACAATTTTCAGT | -0.57
17 | TTTTATTGGTAATCTCTCGGTG | -0.249
18 | TTTATTGGTAATCTCTCGGTGC | 0.182
19 | TCTTATGAGCAAACTCTTCTTT | -0.0775
20 | TATAGCACCAACAGCCATGCTA | -0.0804
21 | TATATGCTTTAACACATCCTTT | -1.04
22 | TTCCACAGTCATACTGTCCTGA | 0.719
23 | TTTGCTTGTGTTGAAACGGTTC | -0.272
24 | TTTAACACATCCTTTTTGGTAA | -0.176
25 | TTAAGTCTGTCATCCAATGAGC | -1.29
26 | TTCCTGTATTTGTTGAAGCAGT | -0.859
27 | TTTGTCTCTCTCTTCAAAGGTG | -0.196
28 | TTGATAACCAGAGTCCACTTAC | -0.327
29 | TTGAAATCATCATAGGTCCCTA | -0.0127

Molecular target: CLDN16
Experiment: as above
Details: shRNA

Row | Sequence | sensor-assay potency score (higher = more potent)
30 | TTCTCTCAGGTCCAACATCTTT | -1.61
31 | TTAAAAAGATATAAGCAGCAGG | -0.367
32 | AATATCTGCAGTAATCATCAAC | -0.661
33 | TACACATCAACAGCATACCACA | -1.23
34 | TAGAATATCTGCAGTAATCATC | -0.742
35 | TACATTTTGGCCGTCTCTGTGC | -0.539
36 | TTTGTGACGCATTCCCACCAGA | -0.822
37 | AAGAATAATACAAACAGGCTGT | 0.277
38 | TCTGCAGTAATCATCAACGCTC | -0.0383
39 | AAATATATTGTGCAAAACCAAA | -1.81
40 | TAGAACGTTCCACATACACATC | -1.34
